DRD3 agonist: activates the human D3 dopamine receptor. P35462. D3R DiscoveRx beta-arrestin cells, luminescence, 90 min. max activation, %. actives 0.58% (n = 410,000). AID 652048; in the data active means max activation above about 30%
Target sequence (P35462 whole entry, looked up): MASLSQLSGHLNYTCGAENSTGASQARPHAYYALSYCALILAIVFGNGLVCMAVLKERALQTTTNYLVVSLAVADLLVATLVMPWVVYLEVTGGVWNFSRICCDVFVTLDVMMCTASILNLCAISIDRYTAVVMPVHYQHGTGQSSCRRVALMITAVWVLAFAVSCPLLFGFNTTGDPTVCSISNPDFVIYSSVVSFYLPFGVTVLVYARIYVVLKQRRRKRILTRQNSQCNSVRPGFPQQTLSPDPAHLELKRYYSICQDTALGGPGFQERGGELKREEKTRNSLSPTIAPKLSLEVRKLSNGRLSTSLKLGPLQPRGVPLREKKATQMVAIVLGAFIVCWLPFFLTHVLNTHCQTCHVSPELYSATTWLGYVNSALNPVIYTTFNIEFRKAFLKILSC
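Agonist mode: compounds and dopamine controls were applied to plated cells for 90 min at 37 degrees C after an overnight attachment at 1500 cells/well. Luminescent read-out followed 30 - 60 minutes at room temperature with DiscoveRx detection reagent.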
HepG2 tox-1: kills HepG2 cells in TGF-b inhibitor counter-screen. actives 0.76% (n = 410,000). HepG2 CAGA-GFP viability, ATP luminescence, 18 h. AID 588856. Potency, µM (top dose mostly 46.1 µM), actives largely listed as cytotoxic
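CellTiter-Glo luminescence gave cytotoxicity after 18 hours at 37 degrees C. The cells were HepG2 CAGA-GFP in 1% FBS DMEM, stimulated with 500 pg/mL TGF-beta after compound addition. %Activity was normalised to no-cell wells (complete cell-killing) and DMSO (no toxicity), and curves were fitted and classified.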
TGFb inhibitor: blocks TGF-b signaling. HepG2 CAGA-GFP TGF-b/SMAD3 reporter, GFP fluorescence, 18 h; TGF-beta stimulated, 500 pg/mL final. Potency, µM (titrated, usually from 46.1 µM), most hits filed as inhibitors. actives 1.2% (n = 410,000). AID 588855; further: nearly all actives have a fitted effect of over 65% in size
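Per well, imaged GFP fluorescence of HEPG2 CAGA-GFP cells gives the signal; cells get compound, then TGF-beta (500 pg/mL final), 18 h at 37 degrees C; %Activity versus -TGF-beta and +DMSO controls.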
ATXN2 expr inh: inhibitors of ATXN2 expression; HEK-293 ATXN2-luciferase reporter, luminescence, 24 h; Potency, µM (titrated, usually from 57 µM), usual class: inhibitors; actives 0.72% (n = 360,000); further: nearly all actives have a fitted effect of over 55% in size
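qHTS (up to 57 uM final) was run with 24 h compound exposure of reporter cells at 37 °C. Each well was multiplexed: SteadyGlo luminescence measured ATXN2-luciferase expression after a fluorogenic Gly-Phe-AFC viability readout (25 uM final).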
ATXN viability: viability counter-screen for ATXN expression inhibitors; actives 0.49% (n = 400,000); S2 cells (HEK-293 line with an ATXN2-luciferase reporter) viability, CellTiter-Fluor protease fluorescence, 24 h; AID 651635; Potency, µM (top dose mostly 56.7 µM), usual class: cytotoxic; further: nearly all actives have a fitted effect of over 40% in size
D3 antag: blocks the human D3 dopamine receptor; P35462; D3R cells, DiscoveRx beta-arrestin luminescence, antagonist mode; hits give low values; max response, negative = inhibition, %; actives 2.5% (n = 360,000); in the data active means max response below about -50%; inconclusive means no clear call, values can overlap the other calls
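Cells expressing the human receptor were seeded at 1500 cells/well, incubated overnight at 37 degrees C in 5% CO2, then exposed to library compounds with dopamine controls for 90 minutes at 37 degrees C before luminescent detection.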
TGFb confirm: confirmation of TGF-b signaling inhibitors in HepG2 reporter cells; Potency, µM (series often up to 46.1 µM), actives largely listed as inhibitors; shares compounds with TGFb inhibitor; actives 63% (n = 1,600); HepG2 CAGA-GFP TGF-b reporter, GFP fluorescence, 18 h; cells stimulated with TGF-beta, 500 pg/mL; AID 720534; further: nearly all actives have a fitted effect of over 65% in size
HepG2 tox-2: counter-screen for TGF-b inhibitors: cytotoxicity in HepG2 cells. HepG2 CAGA-GFP viability, ATP luminescence, 18 h; cells stimulated with TGF-beta, 500 pg/mL. Potency, µM (top dose mostly 46.1 µM), actives largely listed as inhibitors. actives 27% (n = 1,600). shares compounds with TGFb inhibitor; further: nearly all actives have a fitted effect of over 70% in size
TGFb CCL64 inh: orthogonal confirmation of TGF-b inhibitors in CCL64 cells; actives 41% (n = 1,600); CCL64 CAGA-GFP reporter, TGF-b stimulated, GFP fluorescence, 18 h; shares compounds with TGFb inhibitor; Potency, µM (titrated, usually from 46.1 µM), actives largely listed as inhibitors; further: nearly all actives have a fitted effect of over 65% in size
COP TGFb inh: TGF-b inhibition validated with COP promoter; shares compounds with TGFb inhibitor; HepG2 COP-GFP TGF-b reporter, GFP fluorescence, 18 h; cells stimulated by added recombinant TGF-beta; actives 3% (n = 1,600); Potency, µM (top dose mostly 46.1 µM), usual class: inhibitors; AID 720537; further: nearly all actives have a fitted effect of over 70% in size
Hits are given with their value; – = inactive; ? = inconclusive; · = no result given. Sampled rows, rich in hits. Any-hit rate of the full collection: about 4.8%. Unless noted, the call rests on the fitted dose curve; in most records, active means well fitted curve in the direction sought with a large enough effect; inconclusive means small, poorly fitted or top-dose-only effect, or another doubt; inactive means no such curve, though single readings can be large; an effect the other way counts as inactive or inconclusive.

SMILES | DRD3 agonist | HepG2 tox-1 | TGFb inhibitor | ATXN2 expr inh | ATXN viability | D3 antag | TGFb confirm | HepG2 tox-2 | TGFb CCL64 inh | COP TGFb inh
O=S(=O)(Nc1cc(Sc2cccc3cccnc23)c(O)c2ccccc12)c1ccc(F)cc1 | – | 1.1µM | 0.79µM | ? | 4µM | – | 12µM | 15µM | 2.6µM | –
COc1cc(C2C(=O)N(C3CCCCC3)CC(=O)N2Cc2ccc(C)cc2)ccc1OC(C)C (configuration not stated) | – | – | – | · | · | · | · | · | · | ·
O=C(NCCN1CCOCC1)c1ccc(Cl)c(S(=O)(=O)N2CCCCCC2)c1 | – | – | 2.5µM | – | – | – | ? | – | – | –
CS(=O)(=O)c1ccc2nc(NC(=O)Nc3cccc(Cl)c3)sc2c1 | – | – | 2.2µM | – | ? | – | 16µM | ? | ? | –
CC(=O)Oc1ccc(-c2ccc(C(=O)Nc3cccc(S(=O)(=O)N4CCOCC4)c3)cc2)cc1 | – | – | 11µM | – | – | – | 21µM | ? | ? | –
COc1cc(C2Oc3ccccc3C=C2[N+](=O)[O-])cc(OC)c1OC (configuration not stated) | – | 5.6µM | 3.2µM | · | 16µM | – | 21µM | 18µM | 4.1µM | ?
CCO[C@@H]1OC(C(=O)N2CCN(Cc3ccccc3)CC2)=C[C@H](c2ccc(Br)cc2)[C@H]1CCCO | – | – | – | – | ? | ? | · | · | · | ·
COc1ccc(CCN(C)CCCN2CC(c3ccccc3)CC2=O)cc1OC (configuration not stated) | – | – | – | – | – | ? | · | · | · | ·
CCC1=C(CC2NCCc3ccccc32)CC2c3cc(OC)c(OC)cc3CCN2C1 (configuration not stated) | – | – | 2.8µM | 8.9µM | ? | – | 1.5µM | ? | 5.2µM | –
Oc1c(CN2CCCCC2)cc(Br)c2cccnc12 | – | – | 2.8µM | 4µM | 3.5µM | -74 | 21µM | ? | 7.3µM | –
C=C(C(=O)c1ccccc1)C(C)CC(=O)c1ccccc1 (configuration not stated) | – | – | 13µM | ? | · | ? | 4.6µM | 15µM | 15µM | –
C=C(C)COc1ccc(-c2[nH]ncc2Oc2ccc(OC)cc2)c(O)c1 | – | – | ? | – | – | – | · | · | · | ·
Cc1cccc(N2CCN(S(=O)(=O)c3c(C(=O)N4CCC(C)CC4)c(C)n(C)c3C)CC2)c1C | – | – | – | · | · | · | · | · | · | ·
COc1ccccc1N1CCN(C(=O)c2ccc(-c3ccc(Cl)cc3)o2)CC1 | – | – | 8.9µM | · | ? | – | 13µM | 12µM | ? | –
Cc1cccc(CNC(=O)c2ccc(NC(=O)N3CC(C)Sc4ccccc43)cc2)c1 (configuration not stated) | – | – | – | – | – | · | · | · | · | ·
CCN1C(=O)[C@H]2[C@@H](c3ccc(-c4ccc(C(C)=O)cc4)c(OC)c3)N3CCCC[C@@]3(C(=O)OC)[C@H]2C1=O | – | – | – | – | – | – | · | · | · | ·
Cc1ccc(N(C(=O)CNC(=O)c2ccco2)C(C(=O)NC2CCCCC2)c2cccnc2)cc1C (configuration not stated) | – | – | – | – | – | – | · | · | · | ·
Cc1ccccc1CS(=O)(=O)c1nnc([C@H](CC(C)C)NC(=O)OC(C)(C)C)o1 | – | – | 5µM | ? | ? | -66 | 3.7µM | ? | 5.8µM | ?
CC1(C)C[C@H]2C3=CCC4[C@@]5(C)CC[C@H](O[C@@H]6O[C@H](C(=O)O)[C@@H](O)[C@H](O)[C@H]6O)[C@@](C)(CO)C5CC[C@@]4(C)[C@]3(C)C[C@H](O)[C@@]2(CO)[C@@H](O)[C@@H]1O (some centres not stated) | – | – | – | – | – | – | · | · | · | ·
CC(=O)Nc1ccc(S(=O)(=O)c2ccnc3cc(Cl)ccc23)cc1 | – | – | 10µM | · | – | ? | 23µM | ? | 21µM | –
COc1ccc(CCNC(=O)C(=O)NCC(c2ccc3c(c2)OCO3)N2CCOCC2)cc1 (configuration not stated) | – | – | – | – | – | · | · | · | · | ·
c1ccc(-c2nc(-c3cnc4ccccc4n3)cs2)cc1 | · | – | – | · | · | · | · | · | · | ·
COc1cc2c(c(OC)c1OC)-c1ccc(N(C)CC(OC)OC)c(=O)cc1[C@@H](NC(C)=O)CC2 | – | – | ? | – | – | – | · | · | · | ·
COc1ccc(C)cc1NC(=O)c1cc2c(s1)-c1ccccc1SC2 | – | – | · | · | · | · | · | · | · | ·
Cc1c(N2C(=O)CS/C2=N\N=C\c2ccc(Cl)cc2)c(=O)n(-c2ccccc2)n1C | – | – | – | – | – | – | · | · | · | ·
SMILES | DRD3 agonist | HepG2 tox-1 | TGFb inhibitor | ATXN2 expr inh | ATXN viability | D3 antag | TGFb confirm | HepG2 tox-2 | TGFb CCL64 inh | COP TGFb inh
O=C(O)c1ccc(N=Nc2c(O)[nH]c3ccccc23)cc1 | – | – | – | – | – | – | · | · | · | ·
CCOc1ccc2nc3cc(NCc4ccc(OC)cc4)ccc3c(N)c2c1 | – | 10µM | 7.9µM | · | – | – | 3.3µM | 7.3µM | ? | –
Brc1cc2c(cc1CN1CCc3ccccc3C1)OCO2 | – | – | ? | · | – | – | · | · | · | ·
Cc1cccc(-c2nc(CCNC(=O)c3ccccc3Br)cs2)c1 | – | – | ? | · | · | · | · | · | · | ·
Cc1cccc(CNC(=O)c2cnn(-c3nccc(-c4ccccc4C(F)(F)F)n3)c2C)n1 | · | · | · | · | – | · | · | · | · | ·
CC(=O)N1CCc2c(sc(NC(=O)c3ccc([N+](=O)[O-])o3)c2C(N)=O)C1 | – | – | 3.5µM | · | 20µM | -91 | 4.6µM | 5.8µM | ? | ?
COc1ccc(S(=O)(=O)Nc2cc(Sc3ncn[nH]3)c(O)c3ccccc23)cc1 | · | 3.5µM | 3.2µM | · | · | · | 12µM | ? | 2.6µM | ?
CC(=O)n1nc(-c2ccncc2)nc1SCC(=O)Nc1cccc(Cl)c1 | – | – | 4µM | – | – | – | 3.7µM | – | 7.3µM | –
Cc1ccc(/C=C/c2nc3ccccc3[nH]2)cc1 | – | – | ? | · | · | · | · | · | · | ·
OCC1CCCN(c2nc3cc4c(cc3cc2CNCc2cccc(C(F)(F)F)c2)OCO4)C1 (configuration not stated) | · | · | · | · | – | · | · | · | · | ·
Nc1nc2ccccc2n1Cc1ccc(F)cc1 | · | · | · | – | – | · | · | · | · | ·

Assay outcomes: PubChem BioAssay, National Center for Advancing Translational Sciences (NCATS)
